Source: PubChem (National Center for Advancing Translational Sciences (NCATS))
Sampled rows, rich in hits. Any-hit rate of the full collection: about 7.5%.
Rab9 promoter act = qHTS Assay for Rab9 Promoter Activators | Huh7 Rab9 promoter-luciferase reporter, luminescence, 24 h | Potency, µM (titrated, usually from 9.22 µM), for the others: top-dose activation, negative = inhibition, most hits filed as activators | 2.8% of 320,000 active | AID 485297, 2010; note: % of control where 0% means no effect; nearly all actives have a fitted effect of over 60% in size
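Huh7 reporter line, Rab9 promoter upstream of luciferase. Compound exposure 24 h at 37 °C in reduced-serum medium with 10% FBS. Read-out: luminescence.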
SMN2 splice up = qHTS Assay for Enhancers of SMN2 Splice Variant Expression; HEK293 SMN2-luciferase splicing reporter, luminescence, 30-36 h; Potency, µM (doses to about 46.1 µM), for the others: at the highest dose activity change, positive = activation, hits mostly activators; 2.8% of 210,000 active; AID 1458, 2008; note: % of control where 0% means no effect; nearly all actives have a fitted effect of over 55% in size
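HEK293 cells carry an SMN2 minigene-luciferase reporter in which exon 7 inclusion puts luciferase in frame. Cells were seeded at 2000 cells/well, attached for 10-12 hours, then exposed to compounds for 30-36 hours at 37C before ONE-Glo luminescence.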
FLuc counter = qHTS profiling assay for firefly luciferase inhibitor/activator using purifed enzyme and Km concentrations of substrates (counterscreen for miR-21 project); 6.9% of 360,000 active; purified FLuc, Km substrates, luminescence inhibition; Potency, µM (top dose mostly 57.5 µM), for inactives: at the highest dose activity change, negative = inhibition, usual class: inhibitors; Luciferin 4-monooxygenase (Photinus pyralis), P08659;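 note: plate controls were vehicle for no effect and reference inhibitor for full effect; nearly all actives have a fitted effect of over 55% in size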
Target sequence (P08659 whole entry, looked up): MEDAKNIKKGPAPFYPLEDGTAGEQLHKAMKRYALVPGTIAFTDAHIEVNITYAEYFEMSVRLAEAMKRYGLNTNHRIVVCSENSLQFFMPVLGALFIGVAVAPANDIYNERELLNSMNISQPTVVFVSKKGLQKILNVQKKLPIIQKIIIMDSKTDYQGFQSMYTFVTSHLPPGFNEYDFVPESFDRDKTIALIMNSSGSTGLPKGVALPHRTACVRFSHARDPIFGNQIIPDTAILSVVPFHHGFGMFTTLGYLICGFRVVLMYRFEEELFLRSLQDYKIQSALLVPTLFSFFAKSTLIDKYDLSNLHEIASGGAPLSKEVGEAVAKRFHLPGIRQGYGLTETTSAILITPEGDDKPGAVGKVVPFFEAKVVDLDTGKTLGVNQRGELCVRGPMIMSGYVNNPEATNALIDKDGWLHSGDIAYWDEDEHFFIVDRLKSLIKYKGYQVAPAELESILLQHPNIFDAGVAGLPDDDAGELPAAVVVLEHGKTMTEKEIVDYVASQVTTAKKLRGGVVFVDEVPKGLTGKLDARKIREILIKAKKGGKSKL
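Biochemical qHTS of compounds, final roughly 60 µM downward over six points, against 10 nM purified firefly luciferase using Km concentrations of substrates (10 uM D-luciferin, 10 uM ATP) in Tris acetate pH 7.5 buffer; luminescence output.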
ELG1 genotoxic = qHTS screen for small molecules that induce genotoxicity in human embryonic kidney (HEK293T) cells expressing luciferase-tagged ELG1; HEK293T ELG1-luciferase reporter, luminescence, 16 h; Potency, µM (series often up to 46 µM), without a hit: top-dose activity change, positive = activation, hits mostly activators; 1.3% of 330,000 active; AID 504466, 2011; note: % of control where 0% means no effect; nearly all actives have a fitted effect of over 60% in size
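16 hr compound incubation (37 °C, 5% CO2) of HEK293T cells carrying luciferase-tagged ELG1; luciferase then measured by ONE-Glo luminescence after 30 min at RT.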
NPC1 promoter act = qHTS Assay for NPC1 Promoter Activators; Huh7 NPC1 promoter luciferase reporter, 24 h; Potency, µM (series often up to 9.22 µM), without a hit: top-dose activation, hits mostly activators; 2.4% of 320,000 active; note: % of control where 0% means no effect; nearly all actives have a fitted effect of over 60% in size
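Compounds in DMSO were transferred onto Huh7 NPC1-luciferase reporter cells pre-incubated 2 h; after 24 h at 37 °C, Amplite reagent was dispensed and luminescence recorded 10 min later.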
Starred values were filed as active, the others as inactive; ? = inconclusive; . = not tested or not shown; [ ] = dose if it differs, or a comment. Calls come from the whole dose curve; as a rule, active = well fitted curve in the direction sought with a large enough effect; inconclusive = small, poorly fitted or top-dose-only effect, or another doubt; inactive = no such curve, though single readings can be large; an effect the other way counts as inactive or inconclusive. Potency is the fitted concentration of half-maximal effect.

SMILES | Rab9 promoter act | SMN2 splice up | FLuc counter | ELG1 genotoxic | NPC1 promoter act
O=C(Nc1ccccc1C(=O)N/N=C/c1ccco1)c1ccccc1 | 1.7% | -0.2% | 21.3µM* | 0.2% | -1.2%
COc1ccc(CCNc2nc(-c3ccncc3)cs2)cc1OC | 0.0% | . | 21.3µM* | -4.3% | 3.3%
CCn1nnnc1SCC(=O)c1ccc2c(c1)OCCO2 | ? | -4.0% | 19µM* | 3.1% | ?
CCCOc1cccc(-c2cc(C(=O)NN)c3ccccc3n2)c1 | 1.6% | -83.3% | 21.3µM* | -2.0% | 0.6%
CCc1ccc(NC(=O)Cn2c(=O)n(Cc3ccccc3)c(=O)c3oc4ccccc4c32)cc1 | . | . | -3.9% | . | .
CC1CCCN(C(=O)c2cn(-c3ccccc3)nc2-c2cccnc2)C1 (centres undefined) | 0.1% | . | 1.6% | 2.6% | -8.2%
N=c1scc(-c2ccccc2)n1/N=C/c1ccco1 | 3.55µM* | ? | 6.75µM* | ? | ?
COc1ccc(OC)c(N(CC(=O)N2CCOCC2)S(C)(=O)=O)c1 | 5.5% | . | 0.1% | -0.6% | 5.3%
Oc1cccc2ccc(/C=C/c3cccs3)nc12 | 2.82µM* | 25.5% | 2.13µM* | 2.24µM* | ?
Cn1cccc1C(=O)N1CCC2(CCCN(C(c3ccccc3)c3ccccc3)C2)CC1 | . | -12.8% | . | . | .
COc1ccc(Cc2nc3ccc(C(=O)N4C[C@@H](C)O[C@@H](C)C4)cc3o2)cc1OC | 10.3% | . | 15.1µM* | ? | 26.1%
COc1ccc(-c2csc(-n3ncc(-c4cccs4)c3N)n2)cc1 | 6.4% | -5.7% | 4.26µM* | 1.3% | -5.9%
COc1ccc(N=Cc2nc(-c3ccccc3)oc2OC(C)=O)cc1 | 1.8% | . | -9.6% | 0.1% | 2.1%
CN(C)CC(CCCCC(CN(C)C)C(=O)c1ccccc1)C(=O)c1ccccc1 (centres undefined) | -5.5% | . | 0.6% | 1.2% | -7.4%
COc1cccc(C2=NN(C(=O)c3ccco3)C(O)(C(F)(F)F)C2)c1 (centres undefined) | -0.3% | . | ? | 0.1% | -8.4%
COc1ccc(-c2nc(C)c(CCNC(=O)C(=O)Nc3ccccc3F)s2)cc1 | . | . | -4.1% | . | .
O=C(CSc1nc2ccccc2o1)N/N=C/c1ccc(O)c(O)c1 | -2.4% | . | 19µM* | 14.4% | -5.5%
COc1ccc2c(c1)c(C(=O)N/N=C/c1ccc(Br)cc1)c(C)n2C | -8.9% | . | ? | -2.5% | -30.1%
Cc1nc(SCC(=O)O)c2oc3ccccc3c2n1 | 4.0% | 2.0% | ? | -2.9% | 1.0%
CCCNC(=S)NNC(=O)c1cc(C2CC2)nc2ccccc12 | 5.1% | . | 21.3µM* | -0.1% | -3.0%
O=C(O)CCN1C(=O)/C(=C/c2ccc(-c3nc4ccccc4s3)o2)SC1=S | 8.0% | -9.2% | ? | 5.3% | 5.0%
O=C(Nc1ccccc1C(=O)N1CCCCC1)NC1CCCCC1 | -13.8% | . | -1.1% | -0.3% | 0.0%
O=C(Nc1nc2cc3c(cc2s1)OCO3)C1=COCCO1 | 0.251µM* | 0.501µM* | 0.19µM* | 0.411µM* | 0.631µM*
Cc1ccc(SCC(=O)Nc2cccc(-c3nnc(-c4ccco4)o3)c2)cc1 | 3.16µM* | 22.4µM* | -10.8% | -4.1% | 3.16µM*
Cc1nn(-c2ccc(N3CCOCC3)nn2)c(C)c1CCC(=O)NCc1ccc(OC(C)C)cc1 | . | . | -1.7% | . | .
SMILES | Rab9 promoter act | SMN2 splice up | FLuc counter | ELG1 genotoxic | NPC1 promoter act
Cc1ccc(/C=C/C(=O)c2c(C)nc3ccccn23)cc1 | 1.41µM* | ? | 1.07µM* | 15.6% | ?
O=C(Nc1nccs1)c1ccc(-c2ccc(F)cc2)o1 | 3.55µM* | 11.2µM* | 2.13µM* | ? | 2.24µM*
COc1ccc(OC)c2sc(N3CCN(C(=O)c4ccc([N+](=O)[O-])s4)CC3)nc12 | 13.8% | . | -5.1% | -12.5% | 9.9%
CN(C)S(=O)(=O)c1cccc(C(=O)OCC(=O)Nc2ccc3c(c2)OCCO3)c1 | -2.7% | . | ? | 4.1% | -3.5%
CC(=O)Nc1cccc(NC(=O)Nc2cccc(F)c2)c1 | 2.9% | . | 9.53µM* | 9.3% | 5.5%
Cc1nc(NCc2ccccc2)c2nc(-c3ccccc3)n(CCCN3CCOCC3)c2n1 | . | -0.7% | . | . | .
CSc1ccccc1-c1nnc(-c2ccccc2)o1 | 3.16µM* | 11.2µM* | 3.38µM* | ? | 19.8%
O=C(N/N=C\c1cc(Br)cs1)c1ccncc1 | 3.6% | . | ? | -6.0% | -38.2%
CCOc1ccc(-c2n[nH]c(=S)o2)cc1 | 19.5% | 17.3% | 10.7µM* | 15.9% | -4.3%
COc1ccc(C(=O)N/N=C/c2sc(=O)n(Cc3cccc(C(=O)O)c3)c2Cl)cc1 | 5.3% | . | 26.9µM* | 1.0% | 1.1%
O=C(CN1CCN(Cc2ccccc2)CC1)Nc1ccc(Br)cc1 | -2.0% | . | 0.2% | 1.8% | -1.7%
CCN(CC)c1ccc(C=Nc2cc(C)ccc2C)c(O)c1 | 0.6% | ? | 1.69µM* | 6.5% | 2.4%
Cc1ccc(/C=N\NC(=O)/C(=C\Nc2nccc(C)n2)NC(=O)c2ccccc2)cc1 | -2.4% | . | 15.1µM* | -3.1% | -3.7%
OCCN(CCO)c1ncnc2nc[nH]c12 | . | -13.5%[9.22 µM] | . | . | .
Cc1cc(N(C)Cc2ccccc2)n2nc(-c3ccc(C(C)(C)C)cc3)nc2n1 | . | -4.6% | ? | . | .
CN(C)c1nc(N)c([N+](=O)[O-])c(N2CCCCCC2)n1 | -8.3% | . | -0.1% | 2.4% | 2.4%
COc1ccccc1C(=O)Oc1ccc(C(C)C)cc1 | -0.9% | -7.4% | 9.53µM* | ? | -2.5%
N#C/C(=N\Nc1ccc(Br)cc1)C(=N)N1CCOCC1 | 3.98µM* | ? | ? | ? | 3.55µM*
O=C(COC(=O)c1cccc(S(=O)(=O)NCc2ccccc2)c1)c1ccc2c(c1)OCCO2 | -3.1% | -15.0% | 1.35µM* | -4.4% | -1.9%
CNC(=O)c1sc2nc(-c3ccc(OC)cc3)cn2c1C | 0.891µM* | . | 3.38µM* | 2.06µM* | 1.58µM*
O=C(Nc1cccnc1)c1cccc(-c2cc3ccccc3oc2=O)c1 | -4.3%[1.84 µM] | 19.8% | ? | 11.8% | 17.6%
CCN(CC(=O)Nc1ccccc1OC)Cc1csc(CC(=O)Nc2ccc(C)cc2)n1 | . | . | . | -3.3% | .
Cc1ccc2nc(Nc3nc(CSc4nnc(C)s4)cc(=O)[nH]3)nc(C)c2c1 | -3.4% | . | 9.53µM* | 5.4% | -1.6%
O=C(OCc1c(Cl)cccc1Cl)c1ccccn1 | 8.2% | 3.1% | 0.5% | 1.2% | -2.1%
COc1ccc2nc(NC(=O)CSc3nnc(C)s3)sc2c1 | ? | 26.2% | ? | 20.6µM* | 2.51µM*
CCCCCCCCC/C(=N\O)c1ccccn1 | ? | -74.2% | 16.9µM* | ? | ?
CCCCOc1ccc(C(=O)Nc2ccc(CN3CCOCC3)cc2)cc1 | -23.8% | . | ? | -1.2% | -9.5%
O=C(Nc1nnc(S(=O)(=O)N2CCCC2)s1)c1ccccc1Cl | 0.7% | . | 4.78µM* | -1.3% | -1.0%
CC(=O)Nc1cc2nc(C)n(Cc3ccc([N+](=O)[O-])cc3)c2nc1C | 0.1% | . | -0.4% | -2.2% | -4.2%
